Only some compounds are listed: those with a hit (about 1.7% of all), similar ones and a draw of the others.
PrPC surface inh: inhibitors of human cell surface prion protein PrPC, primary screen, cell-based, TR-FRET; Major prion protein (Homo sapiens), P04156; TR-FRET read-out; inhibition, % at 13.8 µM; 370,000 compounds, 0.43% hits; AID 720596, 2013; in the data active = inhibition above about 24%; note: 0% = median of the test wells and 100% = reference compound wells
PrP 5UTR inh: inhibition of PrP 5' UTR reporter expression; 340,000 compounds, 0.35% hits; cell-based PrP 5' UTR mRNA reporter, plate reader; inhibition, % (concentration not given with the values); AID 488862, 2010; in the data active = inhibition above about 52%; note: 0 = median of the neutral control wells
SSB-PriA inh: inhibitors of Klebsiella pneumoniae PriA binding to SSB C-terminal tail, primary screen, biochemical, AlphaScreen; PriA–SSB C-terminal tail interaction (Klebsiella pneumoniae); AlphaScreen SSBct-PriA binding, biotinylated peptide; inhibition, % at 33 µM; 430,000 compounds, 0.6% hits; in the data active = inhibition mostly above about 37%, no sharp cut-off; inactive = mostly below about 20%;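 note: plate controls were negative control peptide for no effect and reference peptide for full effect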
Yp Topo-I inh: Yersinia pestis topoisomerase I inhibitors, primary screen, biochemical, cleavage product accumulation, plate reader, single point; Y. pestis Topo-I cleavage product accumulation; 360,000 compounds, 0.064% hits; DNA topoisomerase I (Yersinia pestis CO92); activity, % at 10 µM; in the data active = activity above about 50%, passing the limit was not always enough; inconclusive = no clear call, values can overlap the other calls
PfHsp40 yeast: rescue of yeast from PfHsp40 toxicity, primary screen, S. cerevisiae, ATP luminescence; S. cerevisiae expressing PfHsp40, growth rescue; growth rescue, % at 12.5 µM; 340,000 compounds, 0.68% hits; AID 504582, 2011; in the data active = growth rescue above about 28%, passing the limit was not always enough; inconclusive = no clear call, values can overlap the other calls;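 note: yeast W303a lacking pdr1 and pdr3 grown in galactose medium; growth measured after three days at 30 °C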
BJeLR viability: MLPCN primary cell-based screen for lethality selective to Ras in HRASV12 cells | BJeLR (HRASV12) viability, CellTiter-Glo ATP luminescence, 48 h | inhibition, % (test concentration not listed) | 300,000 compounds, 0.17% hits | AID 1554, 2009; in the data active = inhibition above about 50%; inconclusive = no clear call, values can overlap the other calls
Active calls of the source: *; ? = inconclusive; nt = not tested or not shown; ! = a repeat was not active.

SMILES	PrPC surface inh	PrP 5UTR inh	SSB-PriA inh	Yp Topo-I inh	PfHsp40 yeast	BJeLR viability
CCc1ccc(N=c2c([N+](=O)[O-])nn(-c3ccc4c(c3)OCCO4)n2O)cc1	-9.9	-3.4	58.1*	-7.4	-0.9	0.2
CCCOc1c(OC)cccc1C1CC(=O)Nc2cc(OC)c(OC)c(OC)c21 (stereo not drawn)	0.5	14.9	-1.0	13.1	-0.2	3.1
Fc1ccc(-c2nc(-c3cccs3)[nH]c2-c2ccc(F)cc2)cc1	7.7	-76.8	16.0	-23.9	128.6*	5.8
CCCCCCCCCCCCCCCC(=O)OC(CC(=O)O)C[N+](C)(C)C (stereo not drawn)	-4.8	-54.9	-22.1	16.9	124.7*	nt
CC1SCC(=NOCc2c(Cl)cccc2Cl)CS1 (stereo not drawn)	-4.5	-19.2	-8.5	3.7	59.1*	-8.1
O=C(Nc1ccc(-c2ccc(N3CCOCC3)nn2)cc1)c1ccc(F)cc1F	nt	nt	8.0	nt	nt	nt
CC(=O)Nc1ccc(NC(=O)CN(c2cccc([N+](=O)[O-])c2)S(C)(=O)=O)cc1	-10.6	-23.2	-7.1	4.5	-0.5	68.6*
O=C(Nc1nc(-c2ccccn2)cs1)c1ccc(S(=O)(=O)N2CCOCC2)cc1	nt	nt	114.5*	nt	nt	nt
CCc1nc2ccccc2c(C(=O)OCC(=O)Nc2ccc(S(=O)(=O)N3CCOCC3)cc2)c1C	0.6	-7.6	13.3	-8.3	1.2	3.3
CCc1cccc(OCC(O)Cn2c(-n3nc(C)cc3C)nc3c2c(=O)n(C)c(=O)n3C)c1 (stereo not drawn)	nt	nt	10.0	nt	nt	nt
COc1ccc(-c2nc(C#N)c(N3CCOCC3)o2)cc1	nt	nt	54.2*	nt	nt	nt
COc1ccc(Nc2nc3c(C)cccn3c(=O)c2C=NCc2ccccc2)cc1	-0.9	-1.7	2.7	-1.6	-0.2	2.9
CN(C)S(=O)(=O)c1cccc(NC(=S)NC(=O)c2ccco2)c1	3.7	-36.5	-4.6	0.1	-3.2	nt
O=C(Nc1cccc(-c2nc3ccccc3s2)c1)C1=COCCO1	0.3	-14.3	-4.8	10.1	1.0	3.8
COc1ccccc1C1=NNC(=Nc2cccc(S(=O)(=O)N(C)C)c2)SC1	19.9	-30.8	42.7*	-11.2	0.3	-10.8
CCCCn1c(NS(=O)(=O)c2ccccc2)c(S(=O)(=O)c2ccccc2)c2nc3ccccc3nc21	nt	nt	63.6*	nt	nt	nt
CC(C)c1ccc(C=NNc2ccc(C(=O)O)cc2)cc1	nt	nt	2.3	nt	nt	nt
O=C(O)c1cncc2c1NCCC2	nt	nt	-5.0	nt	nt	nt
Oc1ccc(COCc2ccccc2)c2cccnc12	5.9	-19.7	83.8*	-1.4	?	16.2
O=C(Nc1ccon1)c1ccc(N2CCCCC2)c([N+](=O)[O-])c1	-8.1	-113.3	1.5	-3.0	2.6	6.2
O=C(c1cccc(C(F)(F)F)c1)N1CC(n2cc(COc3ccccc3)nn2)C1	nt	nt	-15.0	nt	nt	nt
O=S(=O)(c1ccc(Cl)c(Cl)c1)c1snnc1-c1ccccc1	nt	38.9	-6.6	0.8	5.7	52.6*
O=C1CC(c2ccccc2)c2cccc(F)c21 (stereo not drawn)	7.4	-30.9	-15.6	-6.5	39.1*	16.9
O=C(NCc1cccs1)Nc1cc(N2CCOCC2)ncn1	nt	nt	-1.0	nt	nt	nt
COc1ccc(N=Nc2cc(OC)c(N)cc2OC)cc1	-32.7	-26.5	61.9*	-7.8	1.6	nt
SMILES	PrPC surface inh	PrP 5UTR inh	SSB-PriA inh	Yp Topo-I inh	PfHsp40 yeast	BJeLR viability
COc1ccc(OC)c(N/C(C)=C/C(=O)c2ccccc2)c1	6.7	-93.8	nt	12.6	-1.1	1.1
O=c1[nH]nc(Cc2ccc(-c3ccc(Cl)cc3)o2)c2ccccc12	-0.6	-2.9	-10.7	68.4*	-0.4	-0.6
CCn1c2ccc(C)cc2c2nc3cc(C(=O)O)ccc3nc21	-4.3	0.7	-2.4	-0.3	311.9*	11.5
CC(=NNC(=S)N1CCN(c2ccccn2)CC1)c1ccccn1	-9.9	-15.0	1.3	7.9	-0.1	nt
O=C(CSc1nccn1-c1cccc(C(=O)NCc2ccco2)c1)Nc1ccc(Cl)cc1F	nt	nt	37.0*	nt	nt	nt
C=CCn1c(-c2cc(-c3ccc(C)cc3)nc3ccccc23)n[nH]c1=S	2.6	-39.1	20.2	19.8	413.8*	2.3
S=C1Cc2ccccc2N1	40.8*	-0.3	25.4	-9.3	0.1	-5.4

Screening results as filed in PubChem BioAssay.
